The target in assay [1] is Acetylcholinesterase (Homo sapiens) (UniProt P22303). Kind of assay: Acetylcholinesterase (AChE) small molecule antagonists: colormetric cell-based qHTS assay (AID 1347395). Note: nearly all actives have a fitted effect of over 30% in size. The gist of the method:
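Neuroblastoma line SH-SY5Y supplied the enzyme; cells were preincubated with compound for 30 min at 37 C and 5% CO2. Acetylthiocholine with DTNB was then added for 90 min at 37 C, and thiocholine was measured by colour.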
Background: Quantitative high-throughput screening tests each substance at several concentrations.

Assay [2] has the same target. Kind of assay: Acetylcholinesterase (AChE) small molecule antagonists: enzyme-based qHTS assay (AID 1347397). Note: nearly all actives have a fitted effect of over 55% in size. The following applies: Potency: AChE enzyme activity inhibition; outcome: AChE enzyme activity inhibition. The gist of the method: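 In this quantitative HTS, compounds from the Tox21 10K collection were preincubated 30 min at ambient temperature with recombinant human AChE dispensed at 50 mU/mL. Hydrolysis of acetylthiocholine was then followed for 10 min by DTNB colour development.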

For assay [3] the target is unchanged. Kind of assay: Acetylcholinesterase (AChE) small molecule antagonists: fluorescence cell-based qHTS assay (AID 1347398). Note: nearly all actives have a fitted effect of over 50% in size. Note: potency is the fitted concentration of half-maximal effect. To be noted: Potency: AChE activity; outcome: AChE activity. The gist of the method:
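Cells (SH-SY5Y) attached overnight, were dosed with compound or DMSO vehicle for 30 min at 37 C, and then incubated 40 min at room temperature with acetylthiocholine and Thiolite Green; green fluorescence indexed AChE activity.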

For assay [4] the target is unchanged. Kind of assay: Acetylcholinesterase (AChE) small molecule antagonists: enzyme-based qHTS assay with human liver microsomes (AID 1347399). Note: nearly all actives have a fitted effect of over 60% in size. The following applies: Potency: qHTS inhibition; outcome: qHTS inhibition. The procedure, abridged: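 Recombinant human AChE (50 mU/mL in the enzyme mix) and human liver microsomes (0.25 mg/mL final) were preincubated with compound and NADPH (0.25 mg/mL final) for 30 min at 37 C. Acetylthiocholine/DTNB was then added; thiocholine was read colorimetrically after 10 min at room temperature.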

The source of these data is PubChem BioAssay (Tox21).

The structures appear in SMILES notation. Inconclusive results are not listed. Some compounds were tested as several samples or in several runs, with calls that do not always agree. Calls of active or inactive are those of the source. Calls come from the whole dose curve.
% is set by controls: 0 for no effect and ±100 for the full control effect.

Sequence of Acetylcholinesterase (Homo sapiens) (P22303 whole entry, looked up): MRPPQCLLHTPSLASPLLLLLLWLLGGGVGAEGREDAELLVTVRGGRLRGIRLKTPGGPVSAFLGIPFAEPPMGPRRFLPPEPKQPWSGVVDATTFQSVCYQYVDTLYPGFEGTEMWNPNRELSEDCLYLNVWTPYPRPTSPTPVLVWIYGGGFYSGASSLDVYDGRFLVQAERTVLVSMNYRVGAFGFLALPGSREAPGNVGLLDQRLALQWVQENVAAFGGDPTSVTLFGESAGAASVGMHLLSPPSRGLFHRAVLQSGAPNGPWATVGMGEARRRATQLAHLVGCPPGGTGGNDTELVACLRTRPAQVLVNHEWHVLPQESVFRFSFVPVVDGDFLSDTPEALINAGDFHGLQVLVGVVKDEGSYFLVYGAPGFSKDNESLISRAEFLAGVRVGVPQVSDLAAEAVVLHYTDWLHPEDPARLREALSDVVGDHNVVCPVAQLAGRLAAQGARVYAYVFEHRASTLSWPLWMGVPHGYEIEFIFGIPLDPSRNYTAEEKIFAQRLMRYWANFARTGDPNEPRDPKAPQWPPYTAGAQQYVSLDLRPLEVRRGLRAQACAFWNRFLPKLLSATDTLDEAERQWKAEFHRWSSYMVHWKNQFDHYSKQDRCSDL

Regarding `Cc1ccc2ccc(Cl)cc2n1`, the Potency entry in assay [1], in assay [2], in assay [3] and in assay [4] was “inactive” throughout.
In the case of `CC(O)C#CC(C)O` (stereo not given), the Potency entry in assay [1], in assay [2], in assay [3] and in assay [4] was “inactive” throughout.
For `CC(C)n1nc(-c2cc3cc(O)ccc3[nH]2)c2c(N)ncnc21`, the Potency entry in assay [1], in assay [2], in assay [3] and in assay [4] was “inactive” each time.
For the molecule `O=c1[nH]nnc2ccccc12`, the Potency result in assay [1], in assay [2], in assay [3] and in assay [4] was “inactive” in each case.
With `CCC(C)(C)C(=O)O[C@H]1C[C@@H](C)C=C2C=C[C@H](C)[C@H](CC[C@@H]3C[C@@H](O)CC(=O)O3)[C@H]21`, the Potency result in assay [1], in assay [2], in assay [3] and in assay [4] was “inactive” throughout.
`FC(F)(Cl)C(F)(Cl)Cl`: the Potency entry in assay [1], in assay [2], in assay [3] and in assay [4] was “inactive” each time.
`CCCC(=O)c1ccccc1`: the Potency entry in assay [1], in assay [2], in assay [3] and in assay [4] was “inactive” each time.
With `COC(=O)CCCC(=O)O`, the Potency entry in assay [1], in assay [2], in assay [3] and in assay [4] was “inactive” in each case.
As for `CC(C[N+](C)(C)C)OC(N)=O` (stereo not given), the Potency result in assay [1], in assay [2], in assay [3] and in assay [4] was “inactive” throughout.
For `CC(C)(CO)COC(=O)C(C)(C)CO`, the Potency result in assay [1], in assay [2], in assay [3] and in assay [4] was “inactive” throughout.
On to `C[C@H]1O[C@H](O[C@H]2[C@H](O)[C@@H](O)[C@@H](O[C@H]3[C@H](O)[C@@H](O)[C@H](O)O[C@@H]3CO)O[C@@H]2CO)[C@H](O)[C@@H](O)[C@@H]1N[C@H]1C=C(CO)[C@@H](O)[C@H](O)[C@H]1O`, for which the Potency result in assay [1], in assay [2], in assay [3] and in assay [4] was “inactive” each time.
As for `Cc1cccc(C(=O)O)c1`, the Potency entry in assay [1], in assay [2], in assay [3] and in assay [4] was “inactive” each time.
For `Cc1cc(Cc2ccc(N)c(C)c2)ccc1N`, the Potency entry in assay [1], in assay [2], in assay [3] and in assay [4] was “inactive” throughout.
As to `Nc1ccc(O)c(N)c1`, the Potency result in assay [1], in assay [2], in assay [3] and in assay [4] was “inactive” in each case.
As to `O=Cc1ccccc1O`, the Potency result in assay [1], in assay [2] and in assay [4] was “inactive” throughout. Further, the Potency in assay [3] was 35.6 µM (active) and inactive.
Turning to `CN1CCN(C)CC1`, the Potency result in assay [1], in assay [2], in assay [3] and in assay [4] was “inactive” each time.
Consider `CC1(C)C(O)C(C)(C)C1O` (stereo not given), for which the Potency result in assay [1], in assay [2], in assay [3] and in assay [4] was “inactive” in each case.
As to `CC(C)CCOC(=O)c1ccccc1`, the Potency entry in assay [1], in assay [2], in assay [3] and in assay [4] was “inactive” in each case.
On to `O=C(NCCCN1CCOCC1)c1ccc(Cl)cc1`, for which the Potency entry in assay [1], in assay [2], in assay [3] and in assay [4] was “inactive” throughout.
Take `OCCOc1ccc(OCCO)cc1`: the Potency result in assay [1], in assay [2], in assay [3] and in assay [4] was “inactive” each time.
As to `COC(=O)CC(=O)OC`, the Potency entry in assay [1], in assay [2], in assay [3] and in assay [4] was “inactive” each time.
As to `COC(C)COC(C)COC(C)CO` (stereo not given), the Potency entry in assay [1], in assay [2], in assay [3] and in assay [4] was “inactive” in each case.
Take `CCc1cccc2c3c([nH]c12)C(CC)(CC(=O)O)OCC3` (stereo not given): the Potency result in assay [1], in assay [2], in assay [3] and in assay [4] was “inactive” in each case.
As to `CCCCNc1ccc(NCCCC)c2c1C(=O)c1ccccc1C2=O`, the activity, negative = inhibition in assay [1] was -1.89% [at 23.6 µM] (inactive). In addition, the activity change, negative = inhibition was -0.954% [at 23.6 µM] (inactive) in assay [2], 1.62% [at 23.8 µM] (inactive) in assay [3] and -2.27% [at 23.6 µM] (inactive) in assay [4].
As to `O=C(c1ccccc1)c1ccc(O)cc1O`, the Potency result in assay [1], in assay [2], in assay [3] and in assay [4] was “inactive” each time.
Regarding `CCCCCCCCS(=O)(=O)O`, the Potency entry in assay [1], in assay [2], in assay [3] and in assay [4] was “inactive” throughout.
Consider `CN1CCC(=C2c3ccccc3CCc3cccnc32)CC1`, for which the Potency result in assay [1], in assay [2], in assay [3] and in assay [4] was “inactive” throughout.
Turning to `O=[N+]([O-])c1ccc2nc[nH]c2c1`, the Potency entry in assay [1], in assay [2], in assay [3] and in assay [4] was “inactive” each time.
Take `CC1C(C)(C)C2=C(C(=O)CCC2)C1(C)C` (stereo not given): the Potency result in assay [1], in assay [2], in assay [3] and in assay [4] was “inactive” each time.
For `CN(Cc1cnc2nc(N)nc(N)c2n1)c1ccc(C(=O)N[C@@H](CCC(=O)O)C(=O)O)cc1`, the Potency result in assay [1], in assay [2], in assay [3] and in assay [4] was “inactive” in each case.
As to `C/C=C(\C)C(=O)OCCC(C)CCC=C(C)C` (stereo not given), the Potency result in assay [1], in assay [2], in assay [3] and in assay [4] was “inactive” each time.
Consider `CCOC(=O)c1ccccc1C`, for which the Potency result in assay [1], in assay [2], in assay [3] and in assay [4] was “inactive” throughout.
For `CC1(C)CC(N)CC(C)(CN)C1` (stereo not given), the Potency result in assay [1], in assay [2], in assay [3] and in assay [4] was “inactive” each time.
Take `O=C(O)CN(CCN(CC(=O)O)CC(=O)O)CCN(CC(=O)O)CC(=O)O`: the activity, negative = inhibition in assay [1] was 0.969% [at 23.6 µM] (inactive). Further, the values for the activity change, negative = inhibition in assay [2], in assay [3] and in assay [4] were 0.748% [at 23.6 µM] (inactive), 7.05% [at 23.8 µM] (inactive) and 0% [at 23.6 µM] (inactive), respectively.
On to `Nc1cccc(S(=O)(=O)c2cccc(N)c2)c1`, for which the Potency result in assay [1], in assay [2], in assay [3] and in assay [4] was “inactive” each time.
With `Oc1ccc(Cl)cc1Sc1cc(Cl)ccc1O`, the Potency entry in assay [1], in assay [2], in assay [3] and in assay [4] was “inactive” each time.
Consider `C=CCCCCCCCCC=O`, for which the Potency entry in assay [1], in assay [2], in assay [3] and in assay [4] was “inactive” throughout.
Take `Cc1cn([C@H]2C[C@H](N=[N+]=[N-])[C@@H](CO)O2)c(=O)[nH]c1=O`: the Potency result in assay [1], in assay [2], in assay [3] and in assay [4] was “inactive” in each case.
With `CCCC/C=C/C=C\C=O`, the Potency result in assay [1], in assay [2], in assay [3] and in assay [4] was “inactive” each time.
Take `C=C(C)[C@@H]1CC=C(C)C(=O)C1`: the Potency entry in assay [1], in assay [2], in assay [3] and in assay [4] was “inactive” throughout.
Regarding `Cc1cc(C)c(N)c(Cl)c1`, the Potency result in assay [1], in assay [2], in assay [3] and in assay [4] was “inactive” throughout.
Take `O=C(OCc1ccccc1)c1ccccc1O`: the Potency result in assay [1], in assay [2], in assay [3] and in assay [4] was “inactive” throughout.
With `CCCCCCCC/C=C\CCCCCCCC(=O)OC[C@@H](O)[C@H]1OC[C@H](O)[C@H]1O`, the Potency entry in assay [1], in assay [2], in assay [3] and in assay [4] was “inactive” each time.
In the case of `BrC1CCC(Br)C(Br)CCC(Br)C(Br)CCC1Br` (stereo not given), the Potency entry in assay [1], in assay [2], in assay [3] and in assay [4] was “inactive” throughout.
For `Nc1ccc(S(=O)(=O)Nc2cnc3ccccc3n2)cc1`, the Potency result in assay [1], in assay [2], in assay [3] and in assay [4] was “inactive” in each case.
As for `CC1(C)[C@@H]2CC[C@@]1(C)C(=O)C2`, the Potency entry in assay [1], in assay [2], in assay [3] and in assay [4] was “inactive” each time.
As to `OCCN1C[C@H](O)[C@@H](O)[C@H](O)[C@H]1CO`, the Potency result in assay [1], in assay [2], in assay [3] and in assay [4] was “inactive” throughout.
`O=C(OCCOCCOCCOC(=O)c1ccccc1)c1ccccc1`: the Potency entry in assay [1], in assay [2], in assay [3] and in assay [4] was “inactive” throughout.
With `COc1ccc2c(c1)CCCC2=O`, the Potency entry in assay [1], in assay [2], in assay [3] and in assay [4] was “inactive” in each case.
Regarding `CC1=CC2C3CC(C=C3C)C2C1` (stereo not given), the Potency entry in assay [1], in assay [2], in assay [3] and in assay [4] was “inactive” throughout.
In the case of `CC(C)CC(C)(N)C#N` (stereo not given), the Potency entry in assay [1], in assay [2], in assay [3] and in assay [4] was “inactive” in each case.
As to `C=C(C)C(=O)OCCOCCOCCOCCOC(=O)C(=C)C`, the Potency entry in assay [1], in assay [2], in assay [3] and in assay [4] was “inactive” each time.
In the case of `CCCCCCCCCCCCCCCCI`, in assay [1], the activity, negative = inhibition was 1.24% [at 23.6 µM] (inactive). Besides, the activity change, negative = inhibition is 1.36% [at 23.6 µM] (inactive) in assay [2], 3.93% [at 23.8 µM] (inactive) in assay [3] and 0.294% [at 23.6 µM] (inactive) in assay [4].
`O=C1O[C@@H]2[C@@H](O)[C@H](O)O[C@@H]2[C@H]1O`: the Potency result in assay [1], in assay [2], in assay [3] and in assay [4] was “inactive” in each case.
For `Nc1ccc(S(=O)(=O)c2ccc(N)cc2)cc1`, the Potency entry in assay [1], in assay [2], in assay [3] and in assay [4] was “inactive” throughout.
On to `CCOC(N)=O`, for which the Potency entry in assay [1], in assay [2], in assay [3] and in assay [4] was “inactive” each time.
With `NCCOCCO`, the Potency result in assay [1], in assay [2], in assay [3] and in assay [4] was “inactive” each time.
Turning to `Oc1cc(O)c(Cl)cc1Cl`, the Potency entry in assay [1], in assay [2], in assay [3] and in assay [4] was “inactive” each time.
Regarding `O=C1Nc2ccccc2C1(c1ccc(O)cc1)c1ccc(O)cc1`, the Potency result in assay [1], in assay [2], in assay [3] and in assay [4] was “inactive” each time.
Turning to `NCC1CCC(C(=O)Oc2ccc(CCC(=O)O)cc2)CC1` (stereo not given), the Potency entry in assay [1], in assay [2], in assay [3] and in assay [4] was “inactive” throughout.
